Ten molecules from PubChem BioAssay (NCI) can be followed below.

A short description of assay [1]: NCI Yeast Anticancer Drug Screen. Data for the rad50 strain (AID 155).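 Note: 0% = growth of vehicle-only cultures of the same strain.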 The following applies: S. cerevisiae rad50 strain growth inhibition, active compounds read high. In a few lines: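 A DNA repair-deficient yeast mutant serves as the test organism; compound-induced growth inhibition is calculated against vehicle-treated cells.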
Assay [2] can be described thus: NCI Yeast Anticancer Drug Screen. Data for the mec2-1 strain (AID 157). The following applies: S. cerevisiae mec2-1 strain, active compounds read high. In a few lines:
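Readout is yeast growth inhibition, normalised to vehicle-treated controls, in the mec2-1 strain exposed to compound.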

A short description of assay [3]: NCI Yeast Anticancer Drug Screen. Data for the sgs1 mgt1 strain (AID 161).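 Note: 0% = growth of cultures given vehicle only.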 The following applies: S. cerevisiae sgs1 mgt1 strain, active compounds read high. The procedure, abridged: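 Growth of a repair-deficient yeast mutant was monitored after compound treatment and expressed as inhibition relative to vehicle-treated cultures.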
The nature of assay [4]: NCI Yeast Anticancer Drug Screen. Data for the cln2 rad14 strain (AID 165).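 Note: 0% = growth equal to vehicle treated cultures.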 The following applies: S. cerevisiae cln2 rad14 strain, active compounds read high. The procedure, abridged: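 Relative to vehicle controls, growth inhibition of compound-treated cln2 rad14 yeast was recorded.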
Assay [5] can be described thus: NCI Yeast Anticancer Drug Screen. Data for the bub3 strain (AID 167). The following applies: S. cerevisiae bub3 mutant strain, active compounds read high. The procedure, abridged: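 Inhibition values come from growth of compound-treated mutant yeast normalised to vehicle-treated controls.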
Assay [6] in a line: NCI Yeast Anticancer Drug Screen. Data for the mlh1 rad18 strain (AID 175). To be noted: S. cerevisiae mlh1 rad18 strain growth inhibition, active compounds read high. The procedure, abridged:
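Test agents were incubated with a yeast strain of defined genotype (DNA damage repair defect). Inhibition of growth was derived by comparison with vehicle-exposed cultures.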

Setting [7] is: at 5.0 µM (retest, dose inferred, filed as 0.5).
Where [8] appears, read: at 50.0 µM (retest, dose inferred, filed as 5.0).

This is part of a sample that, as a whole, favours compounds with a hit. Of some 79,000 tested, about 15% had one in any assay. Values without a mark were called inactive. The source made the active and inactive calls. Cut-off read from the data, not from the text of the source: active = growth inhibition above about 70%; inactive = the rest.

As for `C[C@@H]1CC=C[C@@H](NC(=O)OCc2ccccc2)[C@H]1C=O`, the growth inhibition in assay [1] (setting [7]) was -4%; in assay [1] (setting [8]), 30%; in assay [1] (at 50.0 µM) it was 13.6%; in assay [2] (setting [7]) it was -5%; in assay [2] (setting [8]), -2%; in assay [2] (at 50.0 µM), -7.1%. Further, the growth inhibition was -2% in assay [3] (setting [7]); 15% in assay [3] (setting [8]); 69.3% in assay [3] (at 50.0 µM); -8% in assay [4] (setting [7]); 12% in assay [4] (setting [8]); 15.7% in assay [4] (at 50.0 µM). The growth inhibition is -18% in assay [5] (setting [7]); 47% in assay [5] (setting [8]); 5.3% in assay [5] (at 50.0 µM); -20% in assay [6] (setting [7]); 40% in assay [6] (setting [8]); 80.2% (active) in assay [6] (at 50.0 µM).
For `N#Cc1ncc(Cl)cc1[N+](=O)[O-]`, the growth inhibition in assay [1] (setting [7]) was 93% (active); in assay [1] (setting [8]), 98% (active); in assay [1] (at 50.0 µM) it was 99.5% (active); in assay [2] (setting [7]) it was 80% (active); in assay [2] (setting [8]), 99% (active); in assay [2] (at 50.0 µM) it was 99.7% (active). The growth inhibition in assay [3] (setting [7]) was 93% (active); in assay [3] (setting [8]), 99% (active); in assay [3] (at 50.0 µM) it was 99.5% (active); in assay [4] (setting [7]), 59%; in assay [4] (setting [8]), 98% (active); in assay [4] (at 50.0 µM), 99.2% (active). Further, the growth inhibition is 70% (active) in assay [5] (setting [7]); 98% (active) in assay [5] (setting [8]); 99.6% (active) in assay [5] (at 50.0 µM); 75% (active) in assay [6] (setting [7]); 98% (active) in assay [6] (setting [8]); 99.5% (active) in assay [6] (at 50.0 µM).
Regarding `COc1ccccc1NC(=O)/C(=C/n1c(=S)sc2ccccc21)C(C)=O`, the growth inhibition in assay [1] (setting [7]) is -19%; in assay [1] (setting [8]), 14%; in assay [1] (at 50.0 µM) it was 38.3%; in assay [2] (setting [7]), -19%; in assay [2] (setting [8]), 14%; in assay [2] (at 50.0 µM), 48%. Besides, the growth inhibition in assay [3] (setting [7]) is 7%; in assay [3] (setting [8]), 20%; in assay [3] (at 50.0 µM), 63.6%; in assay [4] (setting [7]) it was 11%; in assay [4] (setting [8]) it was 17%; in assay [4] (at 50.0 µM), 64.2%. In addition, the growth inhibition in assay [5] (setting [7]) was -9%; in assay [5] (setting [8]), 30%; in assay [5] (at 50.0 µM), 29.5%; in assay [6] (setting [7]), -14%; in assay [6] (setting [8]), 14%; in assay [6] (at 50.0 µM), 47%.
Take `COc1ccc(/C(Cl)=C(\C=O)c2ccc(Cl)cc2)cc1`: the growth inhibition in assay [1] (setting [7]) is 17%; in assay [1] (setting [8]) it was 17%; in assay [1] (at 50.0 µM) it was -4.05%; in assay [2] (setting [7]) it was -10%; in assay [2] (setting [8]) it was 2%; in assay [2] (at 50.0 µM) it was 7.7%. The growth inhibition is -17% in assay [3] (setting [7]); 22% in assay [3] (setting [8]); 27.8% in assay [3] (at 50.0 µM); 12% in assay [4] (setting [7]); 26% in assay [4] (setting [8]); -8.85% in assay [4] (at 50.0 µM). For the same molecule, the growth inhibition in assay [5] (setting [7]) is 18%; in assay [5] (setting [8]) it was 54%; in assay [5] (at 50.0 µM) it was 28.1%; in assay [6] (setting [7]), -6%; in assay [6] (setting [8]), 27%; in assay [6] (at 50.0 µM) it was 19.8%.
In the case of `Cc1ccc(S(=O)(=O)N/N=C(\C=C\c2ccccc2)c2ccccc2)cc1`, the growth inhibition in assay [1] (setting [7]) is -1%; in assay [1] (setting [8]), 32%; in assay [1] (at 50.0 µM), 59.1%; in assay [2] (setting [7]), 5%; in assay [2] (setting [8]), 57%; in assay [2] (at 50.0 µM), 63.9%. The growth inhibition in assay [3] (setting [7]) was 24%; in assay [3] (setting [8]), 47%; in assay [3] (at 50.0 µM), 59.5%; in assay [4] (setting [7]) it was -19%; in assay [4] (setting [8]) it was 16%; in assay [4] (at 50.0 µM) it was 44.4%. In addition, the growth inhibition in assay [5] (setting [7]) was 15%; in assay [5] (setting [8]) it was 49%; in assay [5] (at 50.0 µM) it was 41.1%; in assay [6] (setting [7]), 20%; in assay [6] (setting [8]), 70% (active); in assay [6] (at 50.0 µM), 37.1%.
For the molecule `CCCCCCCCCCCCOC(=O)C[n+]1cccc(C(N)=O)c1`, the growth inhibition in assay [1] (setting [7]) was -1%; in assay [1] (setting [8]), 99% (active); in assay [1] (at 50.0 µM) it was 99.8% (active); in assay [2] (setting [7]), -4%; in assay [2] (setting [8]), 99% (active); in assay [2] (at 50.0 µM), 99.7% (active). In addition, the growth inhibition in assay [3] (setting [7]) was -3%; in assay [3] (setting [8]), 81% (active); in assay [3] (at 50.0 µM), 99.8% (active); in assay [4] (setting [7]), -8%; in assay [4] (setting [8]), 96% (active); in assay [4] (at 50.0 µM) it was 98.2% (active). In addition, the growth inhibition was -6% in assay [5] (setting [7]); 99% (active) in assay [5] (setting [8]); 99.6% (active) in assay [5] (at 50.0 µM); -4% in assay [6] (setting [7]); 99% (active) in assay [6] (setting [8]); 99.7% (active) in assay [6] (at 50.0 µM).
In the case of `Cc1ccc(C)c(C2CCCCC2O)c1` (stereo not given), the growth inhibition was -1% in assay [1] (setting [7]); -80% in assay [1] (setting [8]); 4.5% in assay [1] (at 50.0 µM); -8% in assay [2] (setting [7]); -25% in assay [2] (setting [8]); -11.7% in assay [2] (at 50.0 µM). Moreover, the growth inhibition in assay [3] (setting [7]) was -1%; in assay [3] (setting [8]), -23%; in assay [3] (at 50.0 µM) it was -9.1%; in assay [4] (setting [7]), 9%; in assay [4] (setting [8]), -5%; in assay [4] (at 50.0 µM) it was 71.5% (active). Also, the growth inhibition in assay [5] (setting [7]) was -13%; in assay [5] (setting [8]), -87%; in assay [5] (at 50.0 µM), 51.1%; in assay [6] (setting [7]), 0%; in assay [6] (setting [8]) it was -40%; in assay [6] (at 50.0 µM) it was -16.1%.
For `COc1ccc2c(c1)Cc1ccccc1C2=O`, the growth inhibition is 14% in assay [1] (setting [7]); 34% in assay [1] (setting [8]); 15.8% in assay [1] (at 50.0 µM); 3% in assay [2] (setting [7]); 8% in assay [2] (setting [8]); 4% in assay [2] (at 50.0 µM). Further, the growth inhibition in assay [3] (setting [7]) was 0%; in assay [3] (setting [8]), 1%; in assay [3] (at 50.0 µM), 6.75%; in assay [4] (setting [7]) it was 1%; in assay [4] (setting [8]), 3%; in assay [4] (at 50.0 µM), -0.35%. For the same molecule, the growth inhibition in assay [5] (setting [7]) was 75% (active); in assay [5] (setting [8]), 85% (active); in assay [5] (at 50.0 µM), 40.6%; in assay [6] (setting [7]), 2%; in assay [6] (setting [8]), 14%; in assay [6] (at 50.0 µM), 9.1%.
As to `CS(=O)(=O)Nc1ccc(Nc2c3ccccc3nc3ccccc23)cc1`, the growth inhibition in assay [1] (setting [7]) is 13%; in assay [1] (setting [8]), 25%; in assay [1] (at 50.0 µM) it was 91.8% (active); in assay [2] (setting [7]), -7%; in assay [2] (setting [8]), -11%; in assay [2] (at 50.0 µM), 25.6%. Further, the growth inhibition in assay [3] (setting [7]) was 6%; in assay [3] (setting [8]) it was 20%; in assay [3] (at 50.0 µM), 14.3%; in assay [4] (setting [7]), -14%; in assay [4] (setting [8]) it was -3%; in assay [4] (at 50.0 µM), 18.9%. In addition, the growth inhibition in assay [5] (setting [7]) is 10%; in assay [5] (setting [8]), -2%; in assay [5] (at 50.0 µM) it was 37.9%; in assay [6] (setting [7]), 1%; in assay [6] (setting [8]), 13%; in assay [6] (at 50.0 µM), 35.1%.
Turning to `COC(=O)c1ccccc1CC(Cc1ccc2c(c1)CCC2)C(=O)OC` (stereo not given), the growth inhibition in assay [1] (setting [7]) was 20%; in assay [1] (setting [8]) it was 27%; in assay [1] (at 50.0 µM), 35%; in assay [2] (setting [7]) it was 12%; in assay [2] (setting [8]) it was 14%; in assay [2] (at 50.0 µM) it was 16.9%. For the same molecule, the growth inhibition was 10% in assay [3] (setting [7]); 20% in assay [3] (setting [8]); 29.6% in assay [3] (at 50.0 µM); 9% in assay [4] (setting [7]); -2% in assay [4] (setting [8]); 13.7% in assay [4] (at 50.0 µM). Also, the growth inhibition was 16% in assay [5] (setting [7]); 27% in assay [5] (setting [8]); 12.3% in assay [5] (at 50.0 µM); 16% in assay [6] (setting [7]); 15% in assay [6] (setting [8]); 4.25% in assay [6] (at 50.0 µM).
